Screens (PubChem)
HIF-2a inh: HIF-2a inhibition; 786-0 RCC cells HIF-2a reporter, luciferase luminescence, overnight; inhibition, % at 18.8 µM; 0.72% of 360,000 active; AID 624352;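 active = inhibition of the luminescence signal of 40% or more relative to plate controls, in a single-dose primary screen at 18.75 µM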
KKLEB cytotox: reduces viability of KKLEB cystic fibrosis airway cells. KKLEB CF airway cells viability, ATPlite luminescence, overnight; hits give low values; cells stimulated with P. aeruginosa culture filtrate. activity change (cytotoxicity), % at 5 µM. 0.36% of 360,000 active. AID 602141;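 active = corrected activity change at or below -50% at 5 µM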
PAX8 inh HTS: lowers PAX8-driven luciferase in RMG-I cells; RMG-I TPO-luciferase reporter, SteadyGlo, 24 h; AID 652154; 1.2% of 360,000 active; inhibition, % at 12.6 µM;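 active = mean replicate inhibition at least 60% with every replicate also reaching 60%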;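 note: luciferase light reporting Pax8 driven TPO promoter activity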
EWS-Fli block: EWS/Fli transcriptional activity inhibition; A673 NR0B1-luciferase reporter, viability-normalised; 0.67% of 350,000 active; inhibition, % at 12.6 µM;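 active = mean inhibition of at least 50% after viability correction, with every replicate also passing that limit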;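 note: firefly luciferase signal divided by Alamar Blue viability fluorescence both relative to DMSO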
CF NFkB block: cystic fibrosis NF-kB activation inhibition. 0.86% of 360,000 active. AID 588850. KKLEB NF-kB-GFP reporter, PAF-induced, GFP fluorescence overnight. inhibition, % at 5 µM;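 active = at least 50% inhibition at 5 µM, scaled per plate between neutral and stimulator controls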;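 note: PAF is a Pseudomonas aeruginosa culture filtrate used as stimulus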
DNA binder FP: binds DNA displacing acridine orange | AC35, µM (doses to about 68 µM) | shares compounds with EWS-Fli block | salmon sperm DNA acridine orange fluorescence polarization | 2% of 640 active;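 active = fitted curve reaches a 35% signal fall AC35 below twice the sample's top valid tested dose, actives reach about 48 µM in these data; inactive = the rest, including activity in the rising direction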;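 note: lower polarization ratio signals compound binding to DNA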
Hits are given with their value; – = inactive; · = no result shown. A selection: hits, their analogues and other compounds. The true share with any hit is near 2.1%.

SMILES	HIF-2a inh	KKLEB cytotox	PAX8 inh HTS	EWS-Fli block	CF NFkB block	DNA binder FP
CC(C)NC(=O)Nc1ccc2c(c1)C(=O)N([C@H](C)CO)C[C@@H](C)[C@H](CN(C)C(=O)Nc1ccc(F)cc1)O2	·	·	–	–	·	·
CCCN1C/C(=C/c2ccc3c(c2)OCO3)C(=O)/C(=C/c2ccc3c(c2)OCO3)C1	89	–	–	64	–	–
CC[C@@]1(c2ccccc2OC)C(=O)N(C(=O)OC)N1C(=O)OC	–	–	·	·	–	·
Cc1ccc(NC(=O)CCC(=O)NNC(=S)Nc2ccccc2)c(C)c1	–	–	–	–	–	·
CCCc1nc2ccc(NC(=O)c3cccs3)cc2c(=O)n1Cc1ccccc1Cl	–	–	–	60	–	–
CCCNC(=O)[C@@H]1[C@@H](CO)[C@@H]2Cn3c(ccc(-c4ccccc4)c3=O)[C@H]1N2C(=O)CC	·	·	·	55	·	–
C[C@H]1CN([C@@H](C)CO)C(=O)Cc2cc(NC(=O)Nc3ccc(C(F)(F)F)cc3)ccc2O[C@H]1CN(C)CC1CCCCC1	·	·	–	–	·	·
O=C(NC(c1ccccc1)c1c(O)ccc2ccccc12)c1ccccc1Cl (stereo not given)	–	–	·	·	–	·
C#CCN(C[C@@H]1[C@@H](OC(=O)NCc2ccc(OC)c(OC)c2)[C@@H](OC(=O)NCc2ccc(OC)c(OC)c2)Cn2c(=O)n(CCCCCC)c(=O)n21)S(=O)(=O)c1ccc(C)cc1	–	–	–	–	–	·
COc1ccc(C(=O)O/N=C(\N)c2ccccc2)cc1	–	–	–	–	–	·
C[C@@H]1CN([C@H](C)CO)C(=O)c2c(c3ccccc3n2C)-c2ccccc2CO[C@@H]1CN(C)C(=O)Nc1ccnc(N2CCOCC2)c1	·	·	–	–	·	·
CC=Cc1ccc2n(c1=O)C[C@@H]1[C@@H](CO)[C@H](C(=O)N3CCC(Cc4ccccc4)CC3)N(CCC)[C@H]21 (mixture of isomers)	·	·	–	–	·	·
Cc1cccc(NC(=O)CN2CCN(C(=O)CNC(=O)c3ccc(-c4ccccc4)cc3)CC2)c1C	–	–	–	66	–	–
COc1cccc(S(=O)(=O)N(C)C[C@H]2Oc3cc(C4=CCCCC4)ccc3S(=O)(=O)N([C@@H](C)CO)C[C@@H]2C)c1	·	·	–	–	·	·
CC(=O)N(C)C[C@@H]1Oc2ncc(-c3ccc(C#N)cc3)cc2C(=O)N([C@H](C)CO)C[C@@H]1C	·	·	·	–	·	·
C[C@@H]1CN([C@@H](C)CO)C(=O)c2cccc(NS(=O)(=O)c3ccc(F)cc3)c2O[C@@H]1CN(C)Cc1ccc(C(=O)Nc2ccccc2N)cc1	·	·	·	55	·	–
Cc1ccccc1N=CC1=C(O)c2ccccc2C1=O	–	-60	–	77	–	–
CC(=O)c1c2c3c(c(Br)ccc3n(C)c1=O)C(=O)c1ccccc1-2	–	–	–	·	–	·
CC(=NNc1cc(C)c2ccccc2n1)c1ccccn1	·	·	95	64	·	–
COc1ccc(NC(=O)Nc2ccc3c(c2)C(=O)N([C@@H](C)CO)C[C@H](C)[C@H](CN(C)S(=O)(=O)c2cn(C)cn2)O3)cc1	·	·	·	–	·	·
O=C(NC(c1ccc(F)cc1)c1ccc2ccccc2n1)C1CCN(Cc2cccc(C(F)(F)F)c2)CC1 (stereo not given)	–	–	–	58	–	–
O=C(C[C@H]1C=C[C@@H](NC(=O)CN2CCOCC2)[C@H](CO)O1)NC1CCCCC1	·	·	–	–	·	·
COC(=O)c1cc(C(=O)N2CCN(c3ncccn3)CC2)cc([N+](=O)[O-])c1	–	–	–	–	–	·
COC(=O)C[C@@H]1CC[C@@H]2[C@H](COc3ccc(NC(=O)Nc4cccc(Cl)c4)cc3C(=O)N2C)O1	·	·	–	59	·	–
Cc1ccc(NC(=O)C(Nc2ccccc2)c2ccccc2)cc1 (stereo not given)	–	–	–	–	–	·
SMILES	HIF-2a inh	KKLEB cytotox	PAX8 inh HTS	EWS-Fli block	CF NFkB block	DNA binder FP
COC(=O)CC1(C(=O)OC)Oc2ccc(Br)cc2C(=O)N1c1cccc(Cl)c1Cl (stereo not given)	–	–	–	64	–	–
C[C@H]1CN([C@@H](C)CO)C(=O)c2cccc(NC(=O)CCCCCC(=O)Nc3ccccc3N)c2O[C@@H]1CN(C)Cc1ccc2c(c1)OCO2	·	·	·	57	·	–
C/C(=C\c1ccccc1)C(=O)N1CCC=CC1=O	·	·	–	55	·	–
Cc1ccc(NC(=O)COC(=O)c2ccc3c(c2)OCO3)cc1S(=O)(=O)N1CCCCC1	–	–	–	72	–	–
COC(=O)C[C@@H]1CC[C@@H]2[C@H](COc3ccc(NC(=O)c4cccc(Cl)c4)cc3C(=O)N2C)O1	·	·	–	69	·	–
CCCNC(=O)N(C)C[C@H]1[C@H](c2ccccc2)[C@@H](CO)N1C(=O)c1ccccc1	·	·	–	–	·	·
O=C(O)c1ccc2cc(-c3ccccc3)[nH]c2c1	–	–	–	64	–	–
C[C@@H]1CN([C@@H](C)CO)C(=O)c2cccc(N(C)C)c2O[C@@H]1CN(C)Cc1ccc(C(=O)Nc2ccccc2N)cc1	·	·	–	54	·	–
C[C@@H]1CCCCO[C@H](CN(C)C(=O)Nc2ccccc2)[C@@H](C)CN([C@H](C)CO)C(=O)c2cc(NC(=O)Nc3ccc(C(F)(F)F)cc3)ccc2O1	·	·	–	–	·	·
C[C@@H]1CN([C@@H](C)CO)C(=O)c2cc(NC(=O)NC3CCCCC3)ccc2O[C@@H]1CN(C)C	·	·	–	–	·	·
C/C(=N\Nc1cccc2cccnc12)c1ccccn1	–	–	–	61	–	–
CC(Oc1cc2oc(=O)cc(-c3ccccc3)c2cc1Cl)C(=O)NCC1CCC(C(=O)O)CC1 (stereo not given)	–	–	·	–	–	·
COc1ccc2nc(-c3ccc(F)cc3)sc2c1	–	–	–	55	–	–
O=C(NCCc1ccccc1)c1ccccc1NC(=O)C1CCCO1 (stereo not given)	–	–	–	71	–	–
N#CC1=C(N)Oc2cc(N)ccc2C1c1cccc(Br)c1 (stereo not given)	–	–	64	62	–	–
CCc1ccc(/C=C2/SC(=S)N(CCCC(=O)Nc3ccccc3C(=O)O)C2=O)cc1	–	–	–	·	–	·
Cc1ccc2c(c1)C(=O)N1[C@H]3c4cc(Br)ccc4OC[C@@H]3[C@H](c3ccccc3)[C@]1(C)C(=O)N2	–	–	–	56	–	–
CNC[C@H]1Oc2ccc(NS(=O)(=O)c3ccccc3)cc2C(=O)N([C@@H](C)CO)C[C@@H]1C	·	·	–	–	·	·
CN1C(=O)c2cc(NC(=O)C3CCCC3)ccc2OC[C@H]2O[C@H](CC(=O)NCCc3ccncc3)CC[C@H]21	·	·	–	–	·	·
Cn1nc([N+](=O)[O-])nc1Oc1ccccc1F	–	–	–	–	–	·
CCCNC(=O)N1CC2(CCN(S(=O)(=O)CC)CC2)c2c(n(C)c3cc(OC)ccc23)[C@@H]1CO	·	·	·	–	·	·
COc1ccc2c3c(n(C)c2c1)[C@@H](CO)N(S(C)(=O)=O)CC31CCN(C(=O)CN(C)C)CC1	·	·	·	–	·	·
C[C@H](CO)N1C[C@H](C)[C@@H](CN(C)C(=O)c2ccncc2)OCCCC[C@H](C)Oc2ccc(N(C)C)cc2C1=O	·	·	–	–	·	·
CN1C(=O)c2cc(NC(=O)Nc3ccc(Cl)cc3)ccc2OC[C@H]2O[C@@H](CC(=O)O)CC[C@@H]21	·	·	–	–	·	·
